Assay results taken from PubChem BioAssay (NCATS).
Inconclusive results are not listed. The source made the active and inactive calls. The call rests on the fitted dose curve; in most records, active means well fitted curve in the direction sought with a large enough effect; inconclusive means small, poorly fitted or top-dose-only effect, or another doubt; inactive means no such curve, though single readings can be large; an effect the other way counts as inactive or inconclusive.

How the values were obtained:
[1] = system: MCC-13; assay: qHTS assay to identify novel small-molecules to repurpose for Merkel cell carcinoma treatment (AID 1296009); conditions: MCC and control cell lines, CellTiter-Glo viability, 72 h; series mostly up to 46 µM; further: nearly all actives have a fitted effect of over 60% in size
Procedure, shortened: (§1)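 72 hr, 37 degree celsius; NPC 8-pt / MIPE 11-pt dose response; compound pinned in DMSO; CellTiter-Glo, 10 min RT, luminescence; normalized to no-cell and DMSO controls.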

[2] = system: MCC-26; assay: as above; conditions: MCC and control cell lines, CellTiter-Glo viability, 72 h; series mostly up to 46 µM
Procedure, shortened: as §1

[3] = system: MKL-1; assay: as above; conditions: MCC and control cell lines, CellTiter-Glo viability, 72 h; series mostly up to 46 µM
Procedure, shortened: as §1

[4] = system: MKL-2; assay: as above; conditions: MCC and control cell lines, CellTiter-Glo viability, 72 h; series mostly up to 46 µM
Procedure, shortened: as §1

[5] = system: NIH3T3; assay: as above; conditions: MCC and control cell lines, CellTiter-Glo viability, 72 h; at 44.8 µM (top of the series) unless noted
Procedure, shortened: as §1

[6] = system: UISO; assay: as above; conditions: MCC and control cell lines, CellTiter-Glo viability, 72 h; series mostly up to 46 µM
Procedure, shortened: as §1

[7] = system: WaGa; assay: as above; conditions: MCC and control cell lines, CellTiter-Glo viability, 72 h; series mostly up to 46 µM
Procedure, shortened: as §1

[8] = system: C33A; assay: Primary qHTS to identify gynecologic anti-cancer compounds using libraries of approved drugs and bioactive compounds (AID 1345084); conditions: Gynecologic cancer cell panel viability, ATPlite luminescence, 48 h; series mostly up to 57.5 µM; further: nearly all actives have a fitted effect of over 55% in size
Procedure, shortened: (§2)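 Five-concentration response, 48 h; readout is ATP-driven luciferase luminescence.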

[9] = system: CAOV3; assay: as above; conditions: Gynecologic cancer cell panel viability, ATPlite luminescence, 48 h; series mostly up to 57.5 µM
Procedure, shortened: as §2

[10] = system: CASKI; assay: as above; conditions: Gynecologic cancer cell panel viability, ATPlite luminescence, 48 h; series mostly up to 57.5 µM
Procedure, shortened: as §2

[11] = system: Es-2; assay: as above; conditions: Gynecologic cancer cell panel viability, ATPlite luminescence, 48 h; series mostly up to 57.5 µM
Procedure, shortened: as §2

[12] = system: HeLa; assay: as above; conditions: Gynecologic cancer cell panel viability, ATPlite luminescence, 48 h; series mostly up to 57.5 µM
Procedure, shortened: as §2

[13] = system: Hek293T; assay: as above; conditions: Gynecologic cancer cell panel viability, ATPlite luminescence, 48 h, control line for the selectivity index; series mostly up to 57.5 µM
Procedure, shortened: as §2

[14] = system: JEG-3; assay: as above; conditions: Gynecologic cancer cell panel viability, ATPlite luminescence, 48 h; series mostly up to 57.5 µM
Procedure, shortened: as §2

[15] = system: OV90; assay: as above; conditions: Gynecologic cancer cell panel viability, ATPlite luminescence, 48 h; series mostly up to 57.5 µM
Procedure, shortened: as §2

[16] = system: PA-1; assay: as above; conditions: Gynecologic cancer cell panel viability, ATPlite luminescence, 48 h; series mostly up to 57.5 µM
Procedure, shortened: as §2

[17] = system: SKOV3; assay: as above; conditions: Gynecologic cancer cell panel viability, ATPlite luminescence, 48 h; series mostly up to 57.5 µM
Procedure, shortened: as §2

[18] = system: Tov-21-G; assay: as above; conditions: Gynecologic cancer cell panel viability, ATPlite luminescence, 48 h; series mostly up to 57.5 µM
Procedure, shortened: as §2

[19] = system: Tov112D; assay: as above; conditions: Gynecologic cancer cell panel viability, ATPlite luminescence, 48 h; series mostly up to 57.5 µM
Procedure, shortened: as §2

[20] = Drug repurposing screens with cells derived from glioblastoma tumor samples (AID 1345199); conditions: GBM patient neurospheres viability, ATP luminescence, 48 h; further: nearly all actives have a fitted effect of over 40% in size
Procedure, shortened: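 Four patient lines of CD133+ GBM neurospheres were screened at several concentrations; hits were retested in those lines plus three slower-growing GBM lines, using 48-hour treatment and ATP-based viability.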

[21] = at 45.9 µM (top of the series), tumour line B
[22] = at 45.9 µM (top of the series), tumour line D
[23] = at 46 µM (top of the series), tumour line A
[24] = at 46.1 µM (top of the series), tumour line C
On the % scale 0 is the no-effect control and ±100 the full control effect.

O=C(O)C(S)C(S)C(=O)O (stereo not given)
inactive: outcome [1] | outcome [2] | outcome [3] | outcome [4] | outcome [5] | outcome [6] | outcome [7] | outcome [8] | outcome [9] | outcome [10] | outcome [11] | outcome [12] | outcome [13] | outcome [14] | Potency [15] | outcome [16] | outcome [17] | outcome [18] | outcome [19]

Cc1c(I)c(=O)n(-c2ccccc2)n1C
inactive: outcome [1] | outcome [2] | outcome [3] | outcome [4] | outcome [5] | outcome [6] | outcome [7] | outcome [8] | outcome [9] | outcome [10] | outcome [11] | outcome [12] | outcome [13] | outcome [14] | Potency [15] | outcome [16] | outcome [17] | outcome [18] | outcome [19] | activity, negative = cell killing [20, 21] -4.2% | activity, negative = cell killing [20, 22] -14% | activity, negative = cell killing [20, 23] -24.2% | activity, negative = cell killing [20, 24] 3.68%

Cc1c(C)c2c(c(C)c1OC(=O)c1cccnc1)CC[C@@](C)(CCC[C@H](C)CCC[C@H](C)CCCC(C)C)O2
inactive: outcome [1] | outcome [2] | outcome [3] | outcome [4] | outcome [5] | outcome [6] | outcome [7] | outcome [8] | outcome [9] | outcome [10] | outcome [11] | outcome [12] | outcome [13] | outcome [14] | Potency [15] | outcome [16] | outcome [17] | outcome [18] | outcome [19] | activity, negative = cell killing [20, 21] -11.4% | activity, negative = cell killing [20, 22] -0.0875% | activity, negative = cell killing [20, 23] -9.82% | activity, negative = cell killing [20, 24] -12.2%

COc1ccccc1OCC(O)CO (stereo not given)
inactive: outcome [1] | outcome [2] | outcome [3] | outcome [4] | outcome [5] | outcome [6] | outcome [7] | outcome [8] | outcome [9] | outcome [10] | outcome [11] | outcome [12] | outcome [13] | outcome [14] | Potency [15] | outcome [16] | outcome [17] | outcome [18] | outcome [19] | activity, negative = cell killing ([20]; at 20 µM (top of the series), tumour line C) 14.1% | activity, negative = cell killing ([20]; at 21.2 µM (top of the series), tumour line B) -4.78% | activity, negative = cell killing ([20]; at 21.2 µM (top of the series), tumour line D) -22.3% | activity, negative = cell killing ([20]; at 21.3 µM (top of the series), tumour line A) -18.5%

NC(=O)NS(=O)(=O)c1ccc(N)cc1
inactive: outcome [1] | outcome [2] | outcome [3] | outcome [4] | outcome [5] | outcome [6] | outcome [7] | outcome [8] | outcome [9] | outcome [10] | outcome [11] | outcome [12] | outcome [13] | outcome [14] | Potency [15] | outcome [16] | outcome [17] | outcome [18] | outcome [19] | activity, negative = cell killing [20, 21] -9.53% | activity, negative = cell killing [20, 22] 9.92% | activity, negative = cell killing [20, 23] -3.84% | activity, negative = cell killing [20, 24] 3.57%

c1ccc2[nH]ccc2c1
inactive: outcome [1] | outcome [2] | outcome [3] | outcome [4] | outcome [5] | outcome [6] | outcome [7] | outcome [8] | outcome [9] | outcome [10] | outcome [11] | outcome [12] | outcome [13] | outcome [14] | Potency [15] | outcome [16] | outcome [17] | outcome [18] | outcome [19] | activity, negative = cell killing [20, 21] -8.88% | activity, negative = cell killing [20, 23] -21.8% | activity, negative = cell killing [20, 24] 0.178%

NC(=O)c1ccc([N+](=O)[O-])cc1Cl
inactive: outcome [1] | outcome [2] | outcome [3] | outcome [4] | outcome [5] | outcome [6] | outcome [7] | outcome [8] | outcome [9] | outcome [10] | outcome [11] | outcome [12] | outcome [13] | outcome [14] | Potency [15] | outcome [16] | outcome [17] | outcome [18] | outcome [19] | activity, negative = cell killing [20, 21] -9.49% | activity, negative = cell killing [20, 22] -5.61% | activity, negative = cell killing [20, 24] -36.6%

O=C(c1ccccc1)C(O)c1ccccc1 (stereo not given)
inactive: outcome [1] | outcome [2] | outcome [3] | outcome [4] | outcome [5] | outcome [6] | outcome [7] | outcome [8] | outcome [9] | outcome [10] | outcome [11] | outcome [12] | outcome [13] | outcome [14] | Potency [15] | outcome [16] | outcome [17] | outcome [18] | outcome [19] | activity, negative = cell killing [20, 21] 4.63% | activity, negative = cell killing [20, 22] -16.7% | activity, negative = cell killing [20, 23] -19% | activity, negative = cell killing [20, 24] -3.13%

N[C@@H](Cc1ccc(O)cc1)C(=O)O
inactive: activity change, negative = cytotoxicity [1] 12.1% [at 9.22 µM] | activity change, negative = cytotoxicity [2] 4.77% [at 9.22 µM] | activity change, negative = cytotoxicity [3] 3.97% [at 9.22 µM] | activity change, negative = cytotoxicity [4] -20.6% [at 9.22 µM] | outcome [5] inactive [at 9.27 µM] | activity change, negative = cytotoxicity [6] 19.3% [at 9.22 µM] | activity change, negative = cytotoxicity [7] -2.96% [at 9.22 µM] | activity change, negative = cytotoxicity [8] 3.53% [at 11.6 µM] | activity change, negative = cytotoxicity [9] -13.2% [at 11.6 µM] | activity change, negative = cytotoxicity [10] 0.958% [at 11.6 µM] | activity change, negative = cytotoxicity [11] -4.06% [at 11.6 µM] | activity change, negative = cytotoxicity [12] 11.2% [at 11.6 µM] | activity change, negative = cytotoxicity [13] 11.5% [at 11.6 µM] | activity change, negative = cytotoxicity [14] 4.09% [at 11.6 µM] | activity change, negative = cytotoxicity [15] 9.24% [at 11.6 µM] | activity change, negative = cytotoxicity [16] 1.05% [at 11.6 µM] | activity change, negative = cytotoxicity [17] -0.073% [at 11.6 µM] | activity change, negative = cytotoxicity [18] 5.15% [at 11.6 µM] | activity change, negative = cytotoxicity [19] 8.21% [at 11.6 µM] | activity, negative = cell killing [20, 21] -2.51% | activity, negative = cell killing [20, 22] -14.6% | activity, negative = cell killing [20, 23] -11% | activity, negative = cell killing [20, 24] 37.9%

NS(=O)(=O)c1ccc(NC(=O)CCC(=O)O)cc1
inactive: outcome [1] | outcome [2] | outcome [3] | outcome [4] | outcome [5] | outcome [6] | outcome [7] | outcome [8] | outcome [9] | outcome [10] | outcome [11] | outcome [12] | outcome [13] | outcome [14] | Potency [15] | outcome [16] | outcome [17] | outcome [18] | outcome [19] | activity, negative = cell killing [20, 21] -12.7% | activity, negative = cell killing [20, 22] 0.766% | activity, negative = cell killing [20, 24] -4.81%

O=C(CN1CCNCC1)NC1CCCCC1
inactive: outcome [1] | outcome [2] | outcome [3] | outcome [4] | outcome [5] inactive; activator | outcome [6] | outcome [7] | outcome [8] | outcome [9] | outcome [10] | outcome [11] | outcome [12] | outcome [13] | outcome [14] | Potency [15] | outcome [16] | outcome [17] | outcome [18] | outcome [19] | activity, negative = cell killing [20, 21] -13.1% | activity, negative = cell killing [20, 22] -7.64% | activity, negative = cell killing [20, 24] -22.5%
